Source: PubChem BioAssay AID1345085 (National Center for Advancing Translational Sciences (NCATS), 2018)
Records with an inconclusive call do not appear. A number with no mark means an inactive call. Activity calls are given as the source filed them. The call rests on the fitted dose curve; in most records, active means well fitted cell-killing curve with a large enough effect; inconclusive means small, poorly fitted or top-dose-only effect, or effect the other way; inactive means no such curve, though single readings can be large or run the other way.

Test system: PA-1
Assay: Confirmatory qHTS for gynecologic anti-cancer compounds from libraries of approved drugs and bioactive compounds; further: nearly all actives have a fitted effect of over 55% in size
Conditions: gynecologic cancer cell panel viability, ATPlite luminescence, 48 h; series mostly up to 57.6 µM; activity change, negative = viability loss: at the top concentration
Procedure, shortened: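 1,000 cells/well; 16 h pre-incubation 37 C, 5% CO2; pin-transferred cpd in DMSO, 11 conc (1:3), 57.5 uM–0.977 nM; 48 h; ATPlite, 15 min RT; luminescence → IC50.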
On the % scale 0 is the no-effect control and ±100 the full control effect; potency means the concentration at half of the fitted maximal effect.

Row | Compound | Potency | activity change, negative = viability loss
1 | CNc1nccc(-c2cccnc2Oc2cc(C(=O)Nc3cccc(C(F)(F)F)c3)ccc2C)n1 | 17.2 µM (active) | –
2 | O=C(Nc1cccnc1)N1CCC(Cc2cccc(Oc3ccc(C(F)(F)F)cn3)c2)CC1 | 6.85 µM (active) | –
3 | Cc1cc(CN2CCN(c3c(Br)cnc4nc(-c5ccc(N6CCN(C)CC6)cc5)[nH]c34)CC2)no1 | 17.2 µM (active) | –
4 | Cc1cc(C(=O)N2CCN(c3cccc(Cl)c3)CC2)n(-c2ccccc2)n1 | 3.43 µM (active) | –
5 | CNc1nc(Nc2ccc(C(=O)N3CCOCC3)cc2OC)ncc1Cl | – | 3.04%
6 | COc1ccc2cc3[n+](cc2c1OC)CCc1cc2c(cc1-3)OCO2 | 0.968 µM (active) | –
7 | Cn1cnc([N+](=O)[O-])c1Sc1ncnc2nc[nH]c12 | 5.44 µM (active) | –
8 | CCC1=CC2CN(C1)Cc1c([nH]c3ccccc13)[C@@](C(=O)OC)(c1cc3c(cc1OC)N(C)[C@H]1[C@@](O)(C(=O)OC)[C@H](OC(C)=O)[C@]4(CC)C=CCN5CC[C@]31[C@@H]54)C2 (some centres undefined) | 0.053 µM (active) | –
9 | Cc1cnc(Nc2ccc(OCCN3CCCC3)cc2)nc1Nc1cccc(S(=O)(=O)NC(C)(C)C)c1 | 4.32 µM (active) | –
10 | CCc1c2c(nc3ccc(O)cc13)-c1cc3c(c(=O)n1C2)COC(=O)[C@]3(O)CC | 0.0769 µM (active) | –
11 | COc1cc2c(NC3CCN(C(C)C)CC3)nc(C3CCCCC3)nc2cc1OCCCN1CCCC1 | 17.2 µM (active) | –
12 | Cc1cc(Nc2nc(N[C@@H](C)c3ncc(F)cn3)ncc2Cl)n[nH]1 | 3.85 µM (active) | –
13 | COc1cccc2c1C(=O)c1c(O)c3c(c(O)c1C2=O)C[C@@](O)(C(=O)CO)C[C@@H]3O[C@H]1C[C@H](N)[C@H](O)[C@H](C)O1 | 0.432 µM (active) | –
14 | CCN(CC)CCNC(=O)c1c(C)[nH]c(/C=C2\C(=O)Nc3ccc(F)cc32)c1C | 8.91 µM (active) | –
15 | CCCCc1oc2ccc(NS(C)(=O)=O)cc2c1C(=O)c1ccc(OCCCN(CCCC)CCCC)cc1 | 27.3 µM (active) | –
16 | CCCCc1oc2ccccc2c1C(=O)c1cc(I)c(OCCN(CC)CC)c(I)c1 | 39.8 µM (active) | –
17 | CC[C@@]1(O)C(=O)OCc2c1cc1n(c2=O)Cc2c-1nc1ccccc1c2/C=N/OC(C)(C)C | 0.0273 µM (active) | –

Row | Compound | Potency | activity change, negative = viability loss
18 | CC(C)(C(=O)NCC(F)(F)C(F)(F)F)C(=O)NC1C(=O)Nc2ccccc2-c2ccccc21 (centres undefined) | 9.68 µM (active) | –
19 | CC[C@H](CC#N)OC(=O)N[C@@H](C)c1cccc(NC(=O)Nc2ccc(-c3cnco3)c(OC)c2)c1 | 0.217 µM (active) | –
20 | COc1cc2nccc(Oc3ccc(NC(=O)Nc4cc(C)on4)c(Cl)c3)c2cc1OC | 5.44 µM (active) | –
21 | CC[C@@]1(O)C(=O)OCc2c1cc1n(c2=O)Cc2cc3cc(O)ccc3nc2-1 | 0.109 µM (active) | –
22 | O=C(c1ccc(/C=C/c2n[nH]c3ccccc23)cc1)N1CCNCC1 | 6.11 µM (active) | –
23 | CC(Oc1cc(-n2cnc3ccc(CN4CCN(C)CC4)cc32)sc1C(N)=O)c1ccccc1C(F)(F)F (centres undefined) | 2.43 µM (active) | –
24 | COc1cccc2c1C(=O)c1c(O)c3c(c(O)c1C2=O)C[C@@](O)(C(=O)CO)C[C@@H]3O[C@H]1C[C@H](N)[C@H](O[C@@H]2CCCCO2)[C@H](C)O1 | 0.685 µM (active) | –
25 | CN(NC(=O)CC(=O)NN(C)C(=S)c1ccccc1)C(=S)c1ccccc1 | 0.0544 µM (active) | –
26 | OCCNC1CCCc2c1[nH]c1ccc(-c3ccccc3)cc21 (centres undefined) | 27.3 µM (active) | –
27 | O=C(NCC(O)CO)c1ccncc1Nc1ccc(I)cc1F (centres undefined) | 0.0611 µM (active) | –
28 | C[C@@H](Oc1cc(-c2cnn(C3CCNCC3)c2)cnc1N)c1c(Cl)ccc(F)c1Cl | 6.85 µM (active) | –
29 | Cc1cc(Nc2cc(N3CCN(C)CC3)nc(Sc3ccc(NC(=O)C4CC4)cc3)n2)n[nH]1 | 2.17 µM (active) | –
30 | COc1ccc2c(c1)c(CC(=O)O)c(C)n2C(=O)c1ccc(Cl)cc1 | 27.3 µM (active) | –
31 | COc1cc(C(=O)N2CCC(N3CCN(C)CC3)CC2)ccc1Nc1ncc2c(n1)N(C)c1ccccc1C(=O)N2C | 9.68 µM (active) | –
32 | OC[C@H]1O[C@@H](n2cnc3c(=S)nc[nH]c32)[C@H](O)[C@@H]1O | 2.73 µM (active) | –
33 | O=C(Nc1cn[nH]c1-c1nc2ccc(CN3CCOCC3)cc2[nH]1)NC1CC1 | 3.85 µM (active) | –
34 | Cc1ccc(C(=O)N(CCCN)C(c2oc3cc(Cl)ccc3c(=O)c2Cc2ccccc2)C(C)C)cc1 (centres undefined) | 0.0137 µM (active) | –
